Screens as filed in PubChem BioAssay.
A selection: hits, their analogues and other compounds. The true share with any hit is near 19%.
DT40 TDP1 no CPT: qHTS for Inhibitors of human tyrosyl-DNA phosphodiesterase 1 (TDP1): qHTS in cells in absence of CPT; DT40 Tdp1-/- hTDP1 cells, no CPT, ATP luminescence, 48 h; Potency, µM (highest dose often 46.2 µM), most hits filed as inhibitors; actives 15% (n = 420,000); further: nearly all actives have a fitted effect of over 55% in size
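Stably hTDP1-transfected Tdp1-null chicken DT40 cells were treated with library compounds minus camptothecin and grown for at least 48 hr at 37 °C, after which cellular ATP was quantified by luminescence.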
ELG1 DNA repair: qHTS screen for small molecules that inhibit ELG1-dependent DNA repair in human embryonic kidney (HEK293T) cells expressing luciferase-tagged ELG1. HEK293T ELG1-luciferase reporter, luminescence, 16 h; DNA damage induced by 5-fluorouridine. Potency, µM (series often up to 46.1 µM), hits mostly inhibitors. actives 2.3% (n = 330,000); further: nearly all actives have a fitted effect of over 55% in size
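Luminescence from the luciferase reporter, measured 30 min after ONE-Glo reagent at room temperature, was the read-out. Beforehand, 2,000 cells per well were exposed for 16 hr at 37 °C to 5-fluorouridine together with compound or vehicle.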
HT1080NT lethal: qHTS for induction of synthetic lethality in tumor cells producing 2HG: qHTS for the HT-1080-NT fibrosarcoma cell line; HT-1080-NT fibrosarcoma viability, CellTiter-Glo ATP luminescence, 48 h; Potency, µM (doses to about 46.1 µM), most hits filed as cytotoxic; actives 1.6% (n = 360,000); AID 686970, 2013;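 further: NT is the 2HG producing partner of a matched IDH1 knockdown line; nearly all actives have a fitted effect of over 55% in size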
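Viability by CellTiter-Glo luminescence after 48 h compound exposure at 37C of HT-1080-NT cells (750/well, RPMI, 5% FBS). % activity scaled between DMSO wells and medium-only wells, then curve-fitted and categorized by curve class.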
IL-1B inflam inh: qHTS for Inhibitors of Inflammasome Signaling: IL-1-beta AlphaLISA Primary Screen; activity change, % at 57.5 µM; THP-1 LPS/ATP IL-1B secretion, AlphaLISA, 16 h; active compounds read low; actives 4.7% (n = 360,000); AID 743279, 2014; in the data active means activity change below about -50%; inconclusive means mostly about -30% to -49%
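THP-1 cells pretreated 1 hr with compounds (up to 57.5 uM final), then stimulated with LPS (250 ng/mL final) plus ATP (1.25 mM final); secreted IL-1B measured by AlphaLISA after 16 hr, decreased signal indicating inhibition.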
HT1080 IDH1KD tx: qHTS for induction of synthetic lethality in tumor cells producing 2HG: qHTS for the HT-1080-IDH1KD cell line | HT-1080 IDH1 knockdown viability, ATP luminescence, 48 h | Potency, µM (titrated, usually from 46.1 µM), hits mostly cytotoxic | actives 2% (n = 360,000)
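Luminescent ATP read-out (CellTiter-Glo, 10 min at room temperature) after 48 h compound exposure at 37 °C gave viability of IDH1-knockdown HT-1080 cells. Activity was normalised to DMSO and cell-free wells, then fitted as concentration-response curves.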
TDP1 cell CPT: qHTS for Inhibitors of human tyrosyl-DNA phosphodiesterase 1 (TDP1): qHTS in cells in presence of CPT; chicken DT40 Tdp1-/-;hTDP1 cells + 20 nM CPT, ATP luminescence, 48 h; Potency, µM (doses to about 46.2 µM), hits mostly inhibitors; actives 12% (n = 420,000); further: nearly all actives have a fitted effect of over 55% in size
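Chicken DT40 Tdp1-/- cells stably complemented with human TDP1 were seeded at 400 cells/well in medium containing 20 nM camptothecin, exposed to pin-transferred compounds, and grown at 37 °C for at least 48 hr. Viability was read as ATP luminescence.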
Of the large screens only hits and unclear results are named; the others gave an inactive call. Unless noted, the call rests on the fitted dose curve; in most records, active means well fitted curve in the direction sought with a large enough effect; inconclusive means small, poorly fitted or top-dose-only effect, or another doubt; inactive means no such curve, though single readings can be large; an effect the other way counts as inactive or inconclusive.

O=C(CCCC(=O)N1CCc2ccccc21)N1CCc2ccccc21	none
CC(C)(CC1(C)NC(=O)NC1=O)OCc1ccccc1 (stereo not drawn)	none (no result: ELG1 DNA repair)
COc1ccc(NC(=O)Nc2ccc(Cc3ccncc3)cc2)cc1OC	none
COC(=O)c1c(NC(=O)c2nc(SCc3ccc(F)cc3)ncc2Cl)sc2c1CCCC2	none (no result: ELG1 DNA repair, HT1080NT lethal, IL-1B inflam inh, HT1080 IDH1KD tx)
CC(C)Cc1nc2oc3c(NCC4CCCO4)ncnc3c2c2c1CCC2 (stereo not drawn)	DT40 TDP1 no CPT 18µM, ELG1 DNA repair 12µM, TDP1 cell CPT 13µM
COc1ccc(-c2cc(C(F)(F)F)nc(NCCc3ccccc3)n2)cc1	DT40 TDP1 no CPT 25.9µM, TDP1 cell CPT 23.1µM (no result: ELG1 DNA repair, HT1080NT lethal, IL-1B inflam inh, HT1080 IDH1KD tx)
CC(C)c1c(C(=O)N(C)Cc2cccc3ncccc23)cnn1-c1nccc(-c2ccco2)n1	DT40 TDP1 no CPT 15µM (no result: ELG1 DNA repair, HT1080NT lethal, IL-1B inflam inh, HT1080 IDH1KD tx)
COc1ccc(OC)c(/C=N/n2c(C)nc3ccccc3c2=O)c1	none (no result: ELG1 DNA repair)
COc1ccc(OC)c(C2CC(=O)Oc3c2c(=O)n(C)c2ccccc32)c1 (stereo not drawn)	none (no result: ELG1 DNA repair, HT1080NT lethal, IL-1B inflam inh, HT1080 IDH1KD tx)
COc1ccc(CNc2nc(-c3ccccc3CN(C)C)nc3ccccc23)c(OC)c1	DT40 TDP1 no CPT 7.3µM, TDP1 cell CPT 10µM (no result: ELG1 DNA repair, HT1080NT lethal, IL-1B inflam inh, HT1080 IDH1KD tx)
O=C(Nc1nc(-c2ccccn2)cs1)c1ccc(F)c(S(=O)(=O)N2CCOCC2)c1	DT40 TDP1 no CPT 0.58µM, HT1080NT lethal inconclusive, HT1080 IDH1KD tx inconclusive, TDP1 cell CPT 1.5µM
COC(=O)CCC(C(=O)CN1C(=O)c2ccccc2C1=O)N1C(=O)c2ccccc2C1=O (stereo not drawn)	DT40 TDP1 no CPT inconclusive, TDP1 cell CPT inconclusive (no result: ELG1 DNA repair)
O=C(Oc1ccccc1/C=C\C(=O)c1cc2ccccc2o1)c1cccc(F)c1	DT40 TDP1 no CPT 20.6µM, ELG1 DNA repair inconclusive, HT1080NT lethal inconclusive, IL-1B inflam inh -68.0, TDP1 cell CPT 5.17µM
CC(=O)Nc1ccccc1C(=O)C(=O)Nc1cccc(Br)c1	DT40 TDP1 no CPT 18µM, ELG1 DNA repair inconclusive
O=C(CN(C(=O)c1cc2c(s1)CCC2)C1CCCC1)NCc1cccs1	DT40 TDP1 no CPT 18µM, ELG1 DNA repair inconclusive, IL-1B inflam inh inconclusive, TDP1 cell CPT 8.2µM
O=C(c1ccccc1F)N1CCC2CC1c1cc(-c3ccc4c(c3)OCO4)ccc12 (stereo not drawn)	DT40 TDP1 no CPT 21µM, HT1080NT lethal inconclusive, HT1080 IDH1KD tx inconclusive, TDP1 cell CPT inconclusive (no result: ELG1 DNA repair)
Cc1cccc(Cc2cnc(N3C(=N)SC(C)C3=O)s2)c1 (stereo not drawn)	DT40 TDP1 no CPT 18µM, ELG1 DNA repair inconclusive, IL-1B inflam inh -84, TDP1 cell CPT inconclusive
CCN(Cc1ccc(C#CCCO)cc1)CC1CCCN(CCc2cccc(OC)c2)C1 (stereo not drawn)	DT40 TDP1 no CPT 20.6µM, TDP1 cell CPT inconclusive
CCOc1cc(/C=N/NC(N)=O)cc(Br)c1OCC(=O)Nc1ccccc1C	DT40 TDP1 no CPT inconclusive, TDP1 cell CPT inconclusive
COc1ccc(-c2noc(C3CCCN(C(=O)c4ccccc4)C3)n2)cc1 (stereo not drawn)	DT40 TDP1 no CPT inconclusive, HT1080NT lethal inconclusive, TDP1 cell CPT inconclusive
O=P(NCc1ccccc1)(OCc1ccccc1)OCc1ccccc1	DT40 TDP1 no CPT inconclusive, TDP1 cell CPT inconclusive (no result: ELG1 DNA repair)
NC(=O)C12C(=O)NC(=O)C1(C(=O)O)C21CCCC1 (stereo not drawn)	none (no result: ELG1 DNA repair)
Cc1cc(C)c2[nH]c(=O)c(CN(CC3CCCO3)C(=S)Nc3ccccc3)cc2c1 (stereo not drawn)	DT40 TDP1 no CPT inconclusive, TDP1 cell CPT inconclusive
